HTT-AS act = activators of huntingtin-antisense promoter activity. actives 0.24% (n = 48,000). HEK293 HTT-AS promoter firefly luciferase reporter, 24 h; response scale: percent change from vehicle, -100% = no light. AID 1508624. Potency, µM (titrated, usually from 57.5 µM), hits mostly activators; further: nearly all actives have a fitted effect of over 55% in size
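HEK293 Fluc reporter, 2,500 cells/well, 24 h pre-culture; cpds up to 57.5 uM final, 24 h 37 degrees C; Dual-Glo, 10 min RT; normalized vehicle = 0%, zero RLU = -100%.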
HTT promoter inh = inhibitors of huntingtin promoter activity; Potency, µM (series often up to 57.5 µM), usual class: inhibitors; actives 0.93% (n = 48,000); HEK293 HTT promoter firefly luciferase reporter, 24 h; AID 1508623; further: nearly all actives have a fitted effect of over 50% in size
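Quantitative HTS used concentration series of up to 57.5 uM final on HEK293 luciferase reporter cells, 24 h at 37 degrees C. Readout was Dual-Glo firefly luminescence.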
GPR32 ag = GPR32 (DRV1) agonism, beta-arrestin recruitment; O75388; CHO-K1 GPR32 beta-arrestin PathHunter luminescence, 90 min; zero percent set by DMSO-only wells; activation, % at 76.9 µM; actives 2.5% (n = 48,000);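 active means activation of at least 60% and not above a set upper limit, about 1 call in 100 departs from these limits; inconclusive means activation of 40% to 60%, or above that upper limit; inactive means activation under 40%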
Target sequence (O75388 whole entry, looked up): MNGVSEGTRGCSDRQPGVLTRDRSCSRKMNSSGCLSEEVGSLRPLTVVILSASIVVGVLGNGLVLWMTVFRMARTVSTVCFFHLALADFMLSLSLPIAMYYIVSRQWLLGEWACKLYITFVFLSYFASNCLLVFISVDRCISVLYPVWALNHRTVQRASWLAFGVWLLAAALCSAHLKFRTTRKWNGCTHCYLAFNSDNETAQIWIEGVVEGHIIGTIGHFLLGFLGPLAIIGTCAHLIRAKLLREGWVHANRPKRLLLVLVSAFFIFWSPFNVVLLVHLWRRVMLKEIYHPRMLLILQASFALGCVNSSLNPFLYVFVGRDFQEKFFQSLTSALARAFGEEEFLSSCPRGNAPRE
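Engineered CHO-K1 line co-expressing GPR32-ProLink and EA-beta-arrestin. Compound treatment lasted 90 min at 37 °C. Luminescence was recorded after 1 h with substrate at ambient temperature, relative to DMSO basal wells.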
Hits are given with their value; – = inactive; ? = inconclusive; · = no result shown; [ ] = remark or other dose. In the library only some 3.7% were active in any assay of this set; here they are far more common. Unless noted, the call rests on the fitted dose curve; in most records, active means well fitted curve in the direction sought with a large enough effect; inconclusive means small, poorly fitted or top-dose-only effect, or another doubt; inactive means no such curve, though single readings can be large; an effect the other way counts as inactive or inconclusive.

SMILES | HTT-AS act | HTT promoter inh | GPR32 ag
Cc1ccc(NC(=O)C2CCN(S(=O)(=O)c3c(C)noc3/C=C/c3ccco3)CC2)cc1C | – | ? | –
COc1ccccc1NC(=O)COc1ccc(-c2nn(C)c(=O)c3ccccc23)cc1 | – | ? | 95.1
O=S(=O)(c1ccccc1)n1nc(-c2ccco2)nc1NCc1ccccc1 | 13µM | – | –
Cc1ccc(N(CC(C)C)S(=O)(=O)c2nnc(NC(=O)c3cccs3)s2)cc1 | – | – | –
CCCCOc1ccc(C(=O)Nc2onc3c2CCCC3)cc1 | 12.6µM | – | –
CCc1ccc(CNC(=O)CSc2cc(=O)n(CC)c3ccccc23)cc1 | – | – | 61
C=CC(=O)Nc1cc2c(Nc3ccc(F)c(Cl)c3)ncnc2cc1C#CC(C)(C)N1CCN(C)CC1 | – | – | ·
Cc1ccc(S(=O)(=O)CCC(=O)N2CCN(c3nc4c(C)c(C)ccc4s3)CC2)cc1 | – | – | –
CSc1ccc(CCNC(=O)Cn2ncc3c(=O)oc4ccc(C)cc4c32)cc1 | – | – | –
CC[C@H](NC(=O)[C@H](C)NC)C(=O)N1C[C@@H](O)C[C@H]1Cc1c(-c2[nH]c3cc(F)ccc3c2C[C@H]2C[C@H](O)CN2C(=O)[C@H](CC)NC(=O)[C@H](C)NC)[nH]c2cc(F)ccc12 | – | ? | ·
CCOc1ccc(CNC(=O)c2cnc3sc(N4CCOCC4)nn3c2=O)cc1OC | – | – | –
CCC(=O)N1CCc2cc(S(=O)(=O)NCc3ccc(C)cc3)ccc21 | – | – | –
COc1ccc(NC(=O)[C@H]2O[C@@H]3OC(C)(C)O[C@@H]3[C@H]3OC(C)(C)O[C@H]32)c(OC)c1 | – | – | 97.0
CCN(CCCNC(=O)CSc1cc(=O)n(CC)c2ccccc12)c1ccccc1 | – | – | 117
COc1ccc(CCNC(=O)C(=O)NCC(c2cccnc2)N2CCN(c3ccccc3)CC2)cc1 (configuration not stated) | – | 13µM | –
CC(=O)Nc1ccc2nc(SCc3ccccc3)sc2c1 | ? | – | ?
CC(=O)c1cc(-c2ccc(F)cc2)n(CC(=O)NC2CCCCCC2)c1C | – | – | –
O=C(CSc1cn(CCNC(=O)c2c(F)cccc2F)c2ccccc12)Nc1ccc2c(c1)OCCO2 | – | – | 68
CC(=O)Nc1cc(-c2ccccc2)nn1Cc1cccc(Cl)c1 | – | – | –
COc1ccc(S(=O)(=O)NCCc2csc(-c3ccc(F)cc3)n2)cc1 | – | – | 60
CCOC(=O)C1CCN(C(=O)Cn2nc(CC)n3c(cc4sccc43)c2=O)CC1 | – | 2.82µM | –
CCc1ccccc1NC(=O)c1sc(-n2nc(C)c(Cc3ccccc3)c2C)nc1C | – | – | –
CCOC(=O)c1ccc(NC(=O)CN2c3ccccc3S(=O)(=O)c3ccccc32)cc1 | – | ? | –
Cc1ccc(C)c(NC(=O)C(=O)NCCc2csc(-c3cccc(F)c3)n2)c1 | – | – | –
O=S(=O)(c1ccccc1)n1nc(-c2ccccc2)nc1NCc1ccc(Cl)cc1 | – | – | –
SMILES | HTT-AS act | HTT promoter inh | GPR32 ag
Fc1ccc(-n2ncc3c(NCCC4=CCCCC4)ncnc32)cc1 | 10µM | – | –
COc1cccc(NC(=O)C2CCN(S(=O)(=O)c3cc(-c4noc(C)n4)ccc3C)CC2)c1 | – | 12.6µM | –
Cc1cc(NC(=O)C2CCN(S(=O)(=O)c3ccc(Br)s3)CC2)ccc1Br | – | – | 76.4
Cc1ccc(S(=O)(=O)NCCc2sc3nc(-c4ccccc4)nn3c2C)cc1C | – | ? | –
Cn1cc(C[C@@H](N)C(=O)O)c2ccccc21 | – | – | ·
COc1ccc(NS(=O)(=O)c2ccc3c(c2)NC(=O)CCS3)c(OC)c1 | – | – | –
Cc1ccc(S(=O)(=O)NCCc2csc(-c3ccc(Cl)cc3)n2)cc1 | – | ? | ?
COc1ccc(C(=O)NCC(c2cccnc2)N2CCN(c3ccccc3)CC2)cc1 (configuration not stated) | – | ? | –
CCN(c1ccccc1)c1ncnc2c1cnn2-c1ccc(OC)cc1 | ? | – | –
CCOC1OC(=O)C[C@H]1NC(=O)[C@@H]1CCCN1C(=O)[C@@H](NC(=O)c1ccc(N)c(Cl)c1)C(C)(C)C (some centres not stated) | ? | – | ·
COc1ccc(-c2cn3nc(N4CCCC(C(=O)Nc5ccc(Cl)cc5C)C4)sc3n2)cc1 (configuration not stated) | – | – | –
Cc1ccc(CNC(=O)C(=O)NCC(c2cccnc2)N2CCN(c3ccccc3F)CC2)cc1 (configuration not stated) | – | 14µM | –
CC[C@]1(O)C[C@@H]2CN(CCc3c([nH]c4ccccc34)[C@@](C(=O)OC)(c3cc4c(cc3OC)N(C=O)[C@@H]3C45CCN4CC=C[C@](CC)([C@H]45)[C@@H](OC(C)=O)[C@]3(O)C(=O)OC)C2)C1 (some centres not stated) | – | – | ·
COc1ccc(CCNC(=O)c2nc(SCc3ccccc3F)ncc2Cl)cc1OC | – | 18µM | –
CCOC(=O)c1c(C)oc2nc(C)nc(NCCCN3CCN(c4cccc(C)c4)C(C)C3)c12 (configuration not stated) | – | – | –
Cc1ccc2c(CNCc3ccc(C)o3)c(C(=O)O)n(Cc3ccc(F)cc3)c2c1 | – | – | ?
CC(C)(O)c1cc2nc(-c3cnc(N)nc3)nc(N3CCOCC3)c2s1 | – | ? | ·
COC(=O)c1c(NC(=O)c2nc(SCc3ccc(F)cc3)ncc2Cl)sc2c1CCCC2 | – | – | –
Fc1cccc(Cl)c1CNc1n[nH]c(-c2ccco2)n1 | 5.01µM | – | –
Cc1ccc(NC(=O)CCc2c(C)nc3c(-c4ccccc4)c(C)nn3c2C)c(C)c1 | – | – | –
C[C@@H](O[C@H]1OCCN(Cc2n[nH]c(=O)[nH]2)[C@H]1c1ccc(F)cc1)c1cc(C(F)(F)F)cc(C(F)(F)F)c1 | – | – | –
CNC(=O)[C@H](CC1=CN=C2C=CCC=C12)NC(=O)[C@@H](CC(=O)NO)CC(C)C | – | ? | ·
COc1ccc(NC(=O)CC2Nc3cccc4cccc(c34)NC2=O)cc1 (configuration not stated) | – | – | –
O=C(Nc1cccc(C(F)(F)F)c1)Nc1cc(S(=O)(=O)NC2CC2)ccc1-c1ccsc1 | – | ? | ·
O=C(Cn1c(=O)oc2cc(S(=O)(=O)NCc3ccccc3)ccc21)NCc1ccc(F)cc1 | – | – | 111.1
SMILES | HTT-AS act | HTT promoter inh | GPR32 ag
CC1CCCN(C(=O)CSc2c3c(nc4cc(Cl)ccc24)CCCC3)C1 (configuration not stated) | – | – | –
CCCOc1ccc(C(=O)Nc2ccc(NC(=O)c3ccccc3)c(C)c2)cc1 | – | – | –
COc1ccc(-n2nnc(-c3nc(-c4ccccc4C)no3)c2N)cc1Cl | – | – | –
COc1ccc(NC(=O)CSc2nc(-c3ccco3)cc(C(F)(F)F)n2)cc1 | – | – | 94.6
COc1ccccc1Nc1c2c(nc3ccc(NC(=O)c4ccc(N(C)C)cc4)cc13)CCCC2 | – | ? | –
O=C1CCSc2ccc(S(=O)(=O)Nc3cccc(C(F)(F)F)c3)cc2N1 | – | – | 109
Cc1nn(-c2ccc(F)cc2)c(-n2cccc2)c1C(=O)N1CCN(c2ccc(F)cc2)CC1 | – | 28.2µM | –
Cc1csc(NC(=O)c2sc3nc4c(c(C(F)(F)F)c3c2N)CCC4)n1 | – | ? | ·
COC[C@H](NC(=O)c1cnc(C)s1)C(=O)N[C@@H](COC)C(=O)N[C@@H](Cc1ccccc1)C(=O)[C@@]1(C)CO1 | – | ? | ·
Cc1ccc(C)c(NC(=O)c2ccc3c(c2)CCN3S(C)(=O)=O)c1 | – | – | –

Screens from PubChem BioAssay.
